The panel holds about 79,000 compounds, 15% with a hit somewhere; the sample as a whole holds those more often. Cut-off read from the data, not from the text of the source: active = growth inhibition above about 70%; inactive = the rest.
Legend:
[1] = NCI Yeast Anticancer Drug Screen. Data for the rad50 strain (AID 155);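 note: 0% = growth of vehicle-only cultures of the same strain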; settings: S. cerevisiae rad50 strain growth inhibition; at 50.0 µM; stronger effect = higher value
In short: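 Vehicle-treated cultures provide the reference for the growth inhibition reported for compound-exposed, repair-deficient yeast.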

[2] = NCI Yeast Anticancer Drug Screen. Data for the mec2-1 strain (AID 157); settings: S. cerevisiae mec2-1 strain, at 50.0 µM, stronger effect = higher value
In short: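 Strain: mec2-1 (DNA repair/cell cycle alteration). Compound exposure, then growth measured; inhibition expressed relative to vehicle.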

[3] = NCI Yeast Anticancer Drug Screen. Data for the sgs1 mgt1 strain (AID 161);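 note: 0% = growth of cultures given vehicle only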; settings: S. cerevisiae sgs1 mgt1 strain, at 50.0 µM, stronger effect = higher value
In short: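 Inhibition of yeast growth, normalised to vehicle-treated controls, is reported for a strain bearing genetic alterations in DNA damage repair.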

[4] = NCI Yeast Anticancer Drug Screen. Data for the cln2 rad14 strain (AID 165);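 note: 0% = growth equal to vehicle treated cultures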; settings: S. cerevisiae cln2 rad14 strain, at 50.0 µM, stronger effect = higher value
In short: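 Compounds are applied to the cln2 rad14 yeast strain, and growth is then compared with that of vehicle-treated cultures to give inhibition.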

[5] = NCI Yeast Anticancer Drug Screen. Data for the bub3 strain (AID 167); settings: S. cerevisiae bub3 mutant strain, at 50.0 µM, stronger effect = higher value
In short: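 Mutant yeast screening strain plus compound; vehicle-treated cultures serve as the 0% inhibition reference.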

[6] = NCI Yeast Anticancer Drug Screen. Data for the mlh1 rad18 strain (AID 175); settings: S. cerevisiae mlh1 rad18 strain growth inhibition; at 50.0 µM; stronger effect = higher value
In short: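 Read-out is yeast growth inhibition, calculated against vehicle-only controls. The compound was applied to a strain engineered with DNA damage repair alterations.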

Measured: growth inhibition

O=C(/C=C/c1ccc(O)c(O)c1)OC1C[C@@](O)(C(=O)O)C[C@@H](O)[C@H]1OC(=O)/C=C/c1ccc(O)c(O)c1 (some centres not stated)
inactive: [1] 17.8% | [2] -14.1% | [3] 21.1% | [4] -2.95% | [5] -6% | [6] 25.9%

COc1ccc(C(=O)CC2=NC3NN(c4ccccc4)C(=O)C3=C2CC(=O)c2ccc(OC)cc2)cc1 (configuration not stated)
inactive: [1] 48.1% | [2] 32.1% | [3] 55.5% | [4] 23.8% | [5] -2.25% | [6] 31.8%

O=C1Cc2c(-c3cccs3)cc(-c3ccccc3)nc2-c2ccccc2N1
inactive: [1] 0% | [2] -3.9% | [3] 3.4% | [4] 18.2% | [5] -4.75% | [6] 7.85%

Cc1cc(C)c2c(=O)n(-c3ccc(Br)cc3)c(=S)n(-c3ccc(Br)cc3)c2n1
inactive: [1] 19.2% | [2] 4.35% | [3] -3.2% | [4] 12.8% | [5] -3.85% | [6] 23.5%

COC1C(=O)CCC2(CO2)C1(O)C1(C)OC1CC=C(C)C (configuration not stated)
inactive: [1] -22.9% | [2] -34.4% | [3] -31.6% | [4] -5.2% | [5] -28.2% | [6] -25.8%

CCc1c(N)nc(=O)[nH]c1C(=O)O
inactive: [1] -4.9% | [2] -0.2% | [3] 10.1% | [4] -26.3% | [5] -26% | [6] -16.6%

CCCCCCCCCCCCS(=O)(=O)O (tested in a mixture with another compound)
inactive: [1] -5.1% | [2] -6% | [3] -9.05% | [4] -12.4% | [5] -22.5% | [6] -12.8%

Cn1c(=O)c2[nH]c(N/N=N/c3nncs3)nc2n(C)c1=O
inactive: [1] -67.5% | [2] -117% | [3] -51.9% | [4] -19.8% | [5] -19.4% | [6] -117%

c1ccc(-c2cc(-c3cc(-c4ccccc4)n(-c4ccccc4)n3)nn2-c2ccccc2)cc1
inactive: [1] -2.9% | [2] -13.2% | [3] -19.3% | [4] -2.55% | [5] -14% | [6] -38.3%

CC(C)=NNC(=O)c1ccccc1O
inactive: [1] 33.9% | [2] -7.7% | [3] 3.5% | [4] 2.3% | [5] 1.65% | [6] -10.2%

O=Cc1cc(Cl)cc(Cl)c1
inactive: [1] 5% | [2] -18.1% | [3] 0.85% | [4] 8.7% | [5] 8.95% | [6] 6.55%

CCc1ccc2c(c1)C(=O)c1c(c(-c3ccccc3)c3ccccc3c1-c1ccccc1)C2=O
inactive: [1] -5.95% | [2] -4.5% | [3] -6.4% | [4] -18.1% | [5] 13.8% | [6] 8.65%

NNC(=O)C(CC(C(=O)NN)C(=O)NN)C(=O)NN
inactive: [1] 47.5% | [2] -1.5% | [3] 5.25% | [4] -22.5% | [5] 13.9% | [6] 29.7%

CCOCCCN
inactive: [1] 37.5% | [2] 16.7% | [3] 6.85% | [4] 3.4% | [5] 16.9% | [6] 5.25%

O=C(/C=C/c1ccccc1)Nc1ccccc1C(F)(F)F
inactive: [1] 4.45% | [2] 9.05% | [3] 0.7% | [4] -3.7% | [5] 12.6% | [6] 18.2%

C(=C\c1cc(CCc2nc3ccccc3[nH]2)[nH]n1)/c1ccccc1
inactive: [1] -4.4% | [2] -16.5% | [3] -12.3% | [4] 22.6% | [5] -4.25% | [6] -15.2%

BrC1=C(c2ccccc2)SC(Br)=C(c2ccccc2)S1
inactive: [1] 1.55% | [2] 4.45% | [3] 1.2% | [4] 21.7% | [5] 5.45% | [6] 3.75%

CC(=O)[O][Ga]([Br])[O]C(C)=O
inactive: [1] 6.3% | [2] 11.8% | [3] 12.3% | [4] 14.4% | [5] 15.7% | [6] 0.5%

Clc1cccc2nsnc12
inactive: [1] 12.9% | [2] -12.1% | [3] -3.15% | [4] -49% | [5] 5.15% | [6] 6.1%

CC(=O)Nc1c(F)c(F)c(F)c(F)c1F
inactive: [1] 20.1% | [2] 2.2% | [3] -11.7% | [4] -35% | [5] 14.3% | [6] -13.1%

CCCCn1c2c(c3ccccc3c1=O)C(=O)c1ccccc1-2
inactive: [1] 12.1% | [2] -15.7% | [3] -4.8% | [4] 2.1% | [5] -18% | [6] -53%

CCOC(=O)/C(C#N)=C/c1ccccc1F
inactive: [1] 22.9% | [2] 13.5% | [3] 20.4% | [4] 1.4% | [5] 14.8% | [6] 40.8%

CC(C)OCN1COCN=C1NC#N
inactive: [1] 38.2% | [2] 12.2% | [3] 23.1% | [4] 28.7% | [5] -10.4% | [6] 33%

O=[N+]([O-])c1ccc(CCCn2cnc3c(Cl)ncnc32)c([N+](=O)[O-])c1
inactive: [1] 15% | [2] 0.95% | [3] 7.95% | [4] -1.45% | [5] 1.2% | [6] -10.6%

O=C=Nc1cccc([N+](=O)[O-])c1
inactive: [1] -0.65% | [2] -5.7% | [3] -0.75% | [4] -5.05% | [5] -27.9% | [6] -40.5%

CC1=C(c2ccccc2)OS(=O)(=O)CC1N(C)C (configuration not stated)
inactive: [1] -2.6% | [2] -16.4% | [3] -1.65% | [4] -6.95% | [5] -7.4% | [6] -2.35%

Clc1ccc(OCc2nnc3n2N=C(c2ccc(Br)cc2)CS3)cc1
inactive: [1] 5.5% | [2] 8.35% | [3] 8.8% | [4] 7.05% | [5] -5% | [6] 13.6%

N#Cc1ccc(S(=O)(=O)c2ccc(C#N)cc2)cc1
inactive: [1] 1% | [2] -17.6% | [3] 11.3% | [4] 24.4% | [5] 12% | [6] -19.4%

CCn1ncc2ccc(N(CO)CO)cc21
inactive: [1] -2.4% | [2] 22.1% | [3] -13.6% | [4] -20.2% | [5] -22.6% | [6] 4.1%

CC(O)C(NC(=O)c1cnc(OCc2ccccc2)nc1N)C(=O)O (configuration not stated)
inactive: [1] 3.65% | [2] -15.7% | [3] -11% | [4] 0.85% | [5] -9.8% | [6] -3.35%

COc1cc2c(c3c1c(=O)c1ccc(F)cc1n3C)C=CC(C)(C)O2
inactive: [1] -4.35% | [2] -28.6% | [3] -16.9% | [4] -23.9% | [5] -7.7% | [6] -5.6%

COC(=O)c1c2c(cc3c1CC1(Cc4ccccc4C1=O)C3)CCC2 (configuration not stated)
inactive: [1] -23.2% | [2] 5.2% | [3] 14.2% | [4] -17.1% | [5] 9.4% | [6] -39.9%

Cc1ccc2c(c1)Nc1ccccc1P2(=O)O
inactive: [1] 7.8% | [2] -3.15% | [3] -40% | [4] 37.6% | [5] 14.3% | [6] -15.4%

COc1ccc(CCCNC(=O)Cc2ccccc2CO)cc1OC
inactive: [1] 21.6% | [2] -46.6% | [3] -3.4% | [4] -0.8% | [5] -10.2% | [6] -48.2%

CC(=O)Nc1ccc2nc(N)sc2c1
inactive: [1] 13% | [2] 5.55% | [3] -16.1% | [4] -3.65% | [5] 3.8% | [6] 6.6%

CC(=O)NN(C)C(C)=O
inactive: [1] 6% | [2] 27.3% | [3] -4.2% | [4] 12.4% | [5] 15.9% | [6] 10.5%

CC1=NOC(=O)/C1=C/c1ccccc1C
inactive: [1] 51.2% | [2] 2.55% | [3] 27.9% | [4] 8.15% | [5] 17.4% | [6] 36.9%

Cc1cc(C)n(-c2ccnc(-n3nc(C)cc3C)n2)n1
inactive: [1] 22% | [2] 23.9% | [3] 33.9% | [4] 7.7% | [5] 21.6% | [6] 40.3%

CCCCCC1(C)OCC(c2ccccc2)O1 (configuration not stated)
inactive: [1] -12.8% | [2] -9.45% | [3] -21% | [4] -47% | [5] -13.3% | [6] 21.1%

CCCc1cc(=O)oc2c3c(c4c(c12)OC(C)(C)CC4)O[C@H](C)C(C)C3=O (some centres not stated)
inactive: [1] -26.9% | [2] -30% | [3] -28.8% | [4] 0.4% | [5] 6.85% | [6] -45%

CC1=NN(C(=O)Cc2ccccc2)C(=O)/C1=C\c1ccco1
inactive: [1] -37.9% | [2] -37.4% | [3] -47.9% | [4] -13.8% | [5] -25.9% | [6] -55.9%

COc1ccc(N(C)CN(C)c2nc(N(C)C)nc(N(C)C)n2)cc1
inactive: [1] -67.8% | [2] -30.8% | [3] -43% | [4] -45.4% | [5] -60.8% | [6] -62.9%

— PubChem BioAssay (NCI)
